Experimental findings from PubChem BioAssay are described below.

Values without a mark were called inactive. For part of these data: Entries with a potency or affinity are not part of this list. Active and inactive are the calls of the source. Unless noted, the rule behind the calls is not given here.

A short description of assay [1]: antimalarial activity against Dd2 strain (AID 2302;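 active = growth inhibition above 50% at the single 2 µM test dose, taken to imply half-maximal potency below 2 µM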;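 note: 0% = DMSO untreated growth and 100% = chloroquine plus artemisinin killed control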). The note with it: P. falciparum Dd2 in RBCs, LDH growth readout, 72 h; at 2 µM; hits give high values.
Assay [2] is described as follows: HepG2 cytotoxicity, primary screen, cytotoxicity control for P. falciparum antimalarial project, cell-based, ATP luminescence (AID 2303;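 active = inhibition above 50%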;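 note: 0% = DMSO wells and 100% = digitonin-killed cells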). To be noted: HepG2 viability, 24-48 h, at 10 µM, hits give high values.
Assay [3] addresses L-lactate dehydrogenase (Plasmodium falciparum (isolate CDC / Honduras)) (UniProt Q27743). The assay is described as follows: PfLDH activity inhibition – cell lysate, 3D7 strain, counter-screen for P. falciparum growth inhibition project (AID 2304).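 Note: 0% = vehicle and 100% = reference inhibitor.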 The note with it: P. falciparum 3D7 crude extract, LDH APAD/NBT absorbance; at 2 µM; hits give high values.
A short description of assay [4]: inhibition of 3D7 malaria parasite growth – strain 3D7 (AID 2306).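 Note: 0% = DMSO wells and 100% = chloroquine plus artemisinin control wells.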 To be noted: P. falciparum 3D7 erythrocytic growth, LDH absorbance, 72 h; at 2 µM; hits give high values.
Assay [5] has as its target Calcium-dependent protein kinase 1 (Plasmodium falciparum (isolate 3D7)) (UniProt P62344). The assay is described as follows: PfCDPK1 kinase inhibitors, biochemical, TCAMS library (AID 1159585; cut-off not given, nearly all actives have IC50 up to about 0.98 µM;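 note: inhibitors leave more ATP so luminescence rises with inhibition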). The note with it: recombinant PfCDPK1, Kinase-Glo ATP depletion luminescence.
In assay [6] the target is Plasmodium falciparum protein kinase 6 (PK6, PF3D7_1337100) (UniProt Q8IDW1). The assay is described as follows: PfPK6 kinase inhibitors, biochemical, TCAMS library (AID 1159586). To be noted: recombinant PfPK6, Kinase-Glo ATP depletion luminescence.
For assay [7], the target named is Protein kinase 7 (PK7), Plasmodium falciparum 3D7 (PF3D7_0213400) (UniProt Q7YTF7). The assay is described as follows: inhibition of Plasmodium PK7 catalytic activity – biochemical, TCAMS antimalarial set, Kinase-Glo luminescence (AID 1159587). The note with it: recombinant PfPK7, Kinase-Glo ATP depletion luminescence.
The target in assay [8] is Calcium-dependent protein kinase 4 (Plasmodium falciparum (isolate 3D7)) (UniProt Q8IBS5). The assay can be described thus: PfCDPK4 kinase inhibitors, biochemical, TCAMS library (AID 1159588; cut-off not given, nearly all actives have IC50 up to about 0.91 µM). To be noted: recombinant PfCDPK4, Kinase-Glo ATP depletion luminescence.
Calcium-dependent protein kinase 4 (Plasmodium falciparum (isolate 3D7)), sequence (Q8IBS5 whole entry, looked up): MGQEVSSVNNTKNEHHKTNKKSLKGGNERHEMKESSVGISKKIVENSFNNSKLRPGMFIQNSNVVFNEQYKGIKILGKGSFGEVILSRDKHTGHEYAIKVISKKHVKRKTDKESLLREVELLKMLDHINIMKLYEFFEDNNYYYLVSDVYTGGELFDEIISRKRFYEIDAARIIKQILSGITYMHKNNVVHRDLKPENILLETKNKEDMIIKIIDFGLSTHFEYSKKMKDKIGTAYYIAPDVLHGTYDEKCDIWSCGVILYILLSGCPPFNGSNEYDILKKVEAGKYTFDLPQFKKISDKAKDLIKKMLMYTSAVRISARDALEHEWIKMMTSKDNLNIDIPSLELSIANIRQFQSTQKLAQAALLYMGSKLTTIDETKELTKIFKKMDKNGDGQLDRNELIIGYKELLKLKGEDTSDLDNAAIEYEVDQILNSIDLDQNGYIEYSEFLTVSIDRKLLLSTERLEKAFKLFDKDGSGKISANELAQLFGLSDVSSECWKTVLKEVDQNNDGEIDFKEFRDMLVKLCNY

L-lactate dehydrogenase (Plasmodium falciparum (isolate CDC / Honduras)), sequence (Q27743 whole entry, looked up): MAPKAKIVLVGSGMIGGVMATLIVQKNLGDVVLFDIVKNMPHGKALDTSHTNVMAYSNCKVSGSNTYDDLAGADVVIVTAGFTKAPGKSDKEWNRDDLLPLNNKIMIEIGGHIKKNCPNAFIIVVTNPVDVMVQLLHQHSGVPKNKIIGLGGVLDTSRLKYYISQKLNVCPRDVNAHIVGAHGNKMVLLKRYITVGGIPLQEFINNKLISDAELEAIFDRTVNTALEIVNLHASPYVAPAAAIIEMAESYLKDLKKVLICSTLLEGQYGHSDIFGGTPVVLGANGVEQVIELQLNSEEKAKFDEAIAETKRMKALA
Plasmodium falciparum protein kinase 6 (PK6, PF3D7_1337100), sequence (Q8IDW1 1-305): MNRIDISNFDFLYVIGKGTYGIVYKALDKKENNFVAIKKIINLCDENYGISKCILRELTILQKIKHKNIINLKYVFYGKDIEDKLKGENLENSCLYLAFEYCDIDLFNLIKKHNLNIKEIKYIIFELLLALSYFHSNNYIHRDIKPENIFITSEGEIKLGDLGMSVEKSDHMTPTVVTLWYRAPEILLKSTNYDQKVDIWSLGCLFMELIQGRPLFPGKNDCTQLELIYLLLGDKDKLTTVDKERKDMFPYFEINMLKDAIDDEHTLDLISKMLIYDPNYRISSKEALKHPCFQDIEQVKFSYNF
Calcium-dependent protein kinase 1 (Plasmodium falciparum (isolate 3D7)), sequence (P62344 whole entry, looked up): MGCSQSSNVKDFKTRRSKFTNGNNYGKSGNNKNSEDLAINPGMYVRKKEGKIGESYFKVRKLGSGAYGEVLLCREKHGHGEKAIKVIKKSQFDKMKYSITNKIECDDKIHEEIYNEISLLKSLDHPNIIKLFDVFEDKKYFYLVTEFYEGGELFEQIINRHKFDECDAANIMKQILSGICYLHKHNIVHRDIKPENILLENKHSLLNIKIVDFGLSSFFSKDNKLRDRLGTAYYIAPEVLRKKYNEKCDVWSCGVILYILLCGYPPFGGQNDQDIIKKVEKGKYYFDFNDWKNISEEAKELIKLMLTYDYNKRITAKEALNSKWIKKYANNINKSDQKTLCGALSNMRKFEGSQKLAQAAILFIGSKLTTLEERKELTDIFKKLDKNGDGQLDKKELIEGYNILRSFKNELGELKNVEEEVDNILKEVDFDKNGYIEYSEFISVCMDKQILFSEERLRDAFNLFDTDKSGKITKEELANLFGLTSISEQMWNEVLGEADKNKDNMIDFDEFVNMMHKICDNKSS
Protein kinase 7 (PK7), Plasmodium falciparum 3D7 (PF3D7_0213400), sequence (Q7YTF7 1-343): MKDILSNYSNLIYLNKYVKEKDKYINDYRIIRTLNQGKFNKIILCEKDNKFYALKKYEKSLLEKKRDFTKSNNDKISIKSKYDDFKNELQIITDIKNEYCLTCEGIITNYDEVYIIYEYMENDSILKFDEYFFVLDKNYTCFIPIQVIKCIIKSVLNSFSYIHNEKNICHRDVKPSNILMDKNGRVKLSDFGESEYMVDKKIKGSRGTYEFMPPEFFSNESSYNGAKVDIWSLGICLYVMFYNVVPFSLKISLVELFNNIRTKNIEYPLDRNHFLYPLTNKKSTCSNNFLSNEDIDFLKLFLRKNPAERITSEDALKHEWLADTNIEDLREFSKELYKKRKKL

Turning to `Cc1cc(O)c(C(C)C)cc1C1(c2cc(C(C)C)c(O)cc2C)OC(=O)c2ccccc21`, the growth inhibition is 18% in assay [1] and 95% (active) in assay [4]. The figures for the inhibition in assay [2] and in assay [3] were 8% and -3%, respectively. Moreover, the outcome in assay [5], in assay [6], in assay [7] and in assay [8] was inactive.
Take `CC(C)N1CCN(c2ccc(OCCCCN3CCN(c4cccc(Cl)c4Cl)CC3)c(C(F)(F)F)c2)CC1`: the results for the growth inhibition in assay [1] and in assay [4] were 28% and 101% (active), respectively. Besides, the inhibition in assay [2] is 64% (active); in assay [3] it was 4%. Besides, the outcome in assay [5], in assay [6], in assay [7] and in assay [8] was inactive.
`O=C(Nc1ccc(OC2CCN(Cc3ccc(F)cc3)CC2)c(Cl)c1)c1ccccc1`: the growth inhibition in assay [1] was 89% (active); in assay [4] it was 90% (active). The inhibition in assay [2] was 16%; in assay [3], -4%. Besides, the outcome in assay [5], in assay [6], in assay [7] and in assay [8] was inactive.
Turning to `NC(=O)c1cccc(Nc2nccc(Nc3ccc(Oc4cccc5ccccc45)cc3)n2)c1`, the growth inhibition in assay [1] is 22%; in assay [4] it was 94% (active). Further, the inhibition was -10% in assay [2] and 3% in assay [3]. Also, the outcome in assay [5], in assay [6], in assay [7] and in assay [8] was inactive.
For `Cc1ccc(C(C(=O)Nc2ccc(N3CCNCC3)c(Cl)c2)c2ccccc2)cc1` (stereo not drawn), the growth inhibition was 93% (active) in assay [1] and 97% (active) in assay [4]. Also, the values for the inhibition in assay [2] and in assay [3] were 23% and -2%, respectively. Also, the outcome in assay [5], in assay [6], in assay [7] and in assay [8] was inactive.
Turning to `c1ccc2cc(CNCCCN3CCN(CCCNCc4ccc5ccccc5c4)CC3)ccc2c1`, the figures for the growth inhibition in assay [1] and in assay [4] were 65% (active) and 100% (active), respectively. Moreover, the inhibition in assay [2] was 60% (active); in assay [3] it was 2%. Further, the result in assay [5], in assay [6], in assay [7] and in assay [8] was inactive.
Regarding `CC(C)Oc1cc2c(cc1NS(=O)(=O)c1ccc(-c3ccc(Cl)cc3)cc1F)CCN(C)CC2`, the results for the growth inhibition in assay [1] and in assay [4] were 2% and 88% (active), respectively. In addition, the results for the inhibition in assay [2] and in assay [3] were 29% and -1%, respectively. The outcome in assay [5], in assay [6], in assay [7] and in assay [8] was inactive.
For `NCCNc1ccnc2cc(Cl)ccc12`, the values for the growth inhibition in assay [1] and in assay [4] were 54% (active) and 101% (active), respectively. Besides, the inhibition in assay [2] was 9%; in assay [3] it was 4%. The result in assay [5], in assay [6], in assay [7] and in assay [8] was inactive.
For the compound `COc1ccc(CNC2Cc3ccccc3C2)cc1-c1ccc(S(=O)(=O)NCc2ccccc2)s1`, the growth inhibition is 25% in assay [1] and 97% (active) in assay [4]. The inhibition is 22% in assay [2] and 4% in assay [3]. In addition, the outcome in assay [5], in assay [6], in assay [7] and in assay [8] was inactive.
`Fc1ccc(COc2ccc(Nc3ncnc4ccc(I)cc34)cc2Cl)cc1`: the growth inhibition in assay [1] is 30%; in assay [4] it was 86% (active). Also, the inhibition in assay [2] was 28%; in assay [3], -5%. The result in assay [5], in assay [6], in assay [7] and in assay [8] was inactive.
Take `COc1ccc(CCN(C)CCCOc2ccc(NC(=O)c3cccc4c(=O)c5ccccc5[nH]c34)cc2)cc1OC`: the growth inhibition in assay [1] is 45%; in assay [4] it was 94% (active). The figures for the inhibition in assay [2] and in assay [3] were 80% (active) and 1%, respectively. Besides, the result in assay [5], in assay [6], in assay [7] and in assay [8] was inactive.
Take `Cc1ccc(NC(=O)c2ccc(N3CCN(c4ccncc4)CC3)cc2)cc1F`: the growth inhibition is 79% (active) in assay [1] and 100% (active) in assay [4]. Further, the results for the inhibition in assay [2] and in assay [3] were 47% and -1%, respectively. For the same compound, the result in assay [5], in assay [6], in assay [7] and in assay [8] was inactive.
For `N#Cc1ccc(N[C@@H](CC2CCCCC2)C(=O)N[C@@H]2CCCc3ccccc32)c2ccccc12`, the growth inhibition in assay [1] and in assay [4] was 99% (active) each time. The inhibition is 12% in assay [2] and -5% in assay [3]. In addition, the result in assay [5], in assay [6], in assay [7] and in assay [8] was inactive.
As for `CC(C)CCN1CCC(Oc2ccc(NC(=O)c3cccs3)cc2Cl)CC1`, the figures for the growth inhibition in assay [1] and in assay [4] were 96% (active) and 97% (active), respectively. The results for the inhibition in assay [2] and in assay [3] were 31% and -6%, respectively. The result in assay [5], in assay [6], in assay [7] and in assay [8] was inactive.
Regarding `COc1ccc(NC(=O)C2c3ccccc3C(=O)N(C3CCCC3)C2c2cccs2)c(OC)c1` (stereo not drawn), the growth inhibition in assay [1] was 54% (active); in assay [4], 84% (active). The inhibition in assay [2] is 3%; in assay [3], 4%. Moreover, the result in assay [5], in assay [6], in assay [7] and in assay [8] was inactive.
As for `O=C(Nc1cccc(CN2CCCN(Cc3ccc(O)cc3)CC2)c1)c1ccc(-c2ccccc2)cc1`, the growth inhibition in assay [1] is 93% (active); in assay [4], 100% (active). In addition, the inhibition is 33% in assay [2] and -8% in assay [3]. Besides, the result in assay [5], in assay [6], in assay [7] and in assay [8] was inactive.
For the compound `O=S(=O)(c1cccc(C(F)(F)F)c1)N1CCC(CO)(Cc2cccc(C(F)(F)F)c2)CC1`, the growth inhibition in assay [1] was 79% (active); in assay [4], 100% (active). Also, the inhibition in assay [2] is 3%; in assay [3], 0%. The result in assay [5], in assay [6], in assay [7] and in assay [8] was inactive.
With `O=C(Nc1ccc(C(F)(F)F)cc1)c1ccc(NCCCN2CCCCCC2)c([N+](=O)[O-])c1`, the results for the growth inhibition in assay [1] and in assay [4] were 98% (active) and 102% (active), respectively. In addition, the inhibition in assay [2] is 42%; in assay [3] it was -5%. In addition, the outcome in assay [5], in assay [6], in assay [7] and in assay [8] was inactive.
`CC(C)c1ncc(-c2ccncc2)c(C2CCC(CNC(=O)c3ccncc3)CC2)n1` (stereo not drawn): the growth inhibition in assay [1] was 49%; in assay [4], 85% (active). For the same compound, the inhibition is -6% in assay [2] and 4% in assay [3]. Moreover, the result in assay [5], in assay [6], in assay [7] and in assay [8] was inactive.
Take `CCN(CC)CCCC(C)Nc1cc(C)nc2cc(Cl)ccc12` (stereo not drawn): the growth inhibition in assay [1] was 7%; in assay [4], 100% (active). The inhibition in assay [2] was 9%; in assay [3], 5%. Also, the result in assay [5], in assay [6], in assay [7] and in assay [8] was inactive.
As to `CCN(CC)CC#Cc1ccc2[nH]c(C)c(Cl)c(=O)c2c1`, the results for the growth inhibition in assay [1] and in assay [4] were 95% (active) and 96% (active), respectively. In addition, the inhibition in assay [2] was 11%; in assay [3], -6%. Moreover, the result in assay [5], in assay [6], in assay [7] and in assay [8] was inactive.
